From PubChem BioAssay (Tox21)
Values joined by “and” are separate entries in the source; they are usually repeats but may differ in a detail not shown here. Identical values can stand only once. Results filed as inconclusive are left out. A call without a number means that no potency is given here. Where a structure was tested more than once in an assay, its records may differ in their call. Active and inactive are the calls of the source. Unless noted, calls come from the whole dose curve; as a rule, active = well fitted curve in the direction sought with a large enough effect in the repeat runs; inconclusive = weak or mixed curves; inactive = no such curve, though single readings can be large; an effect the other way counts as inactive or inconclusive.

Assays:
[1] = A CellTox Green Cytotoxicity Assay to monitor cytotoxicity in HepG2 cells - 8 hour (AID 1224890); note: nearly all actives have a fitted effect of over 45% in size
Summary of the method: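 Read-out is fluorescence of a cyanine dye excluded from live cells that stains DNA of dead HepG2 cells, with signal proportional to cytotoxicity. Plates were read at 0, 8, 16, 24, 32 and 40 h after compound addition.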

[2] = qHTS assay to identify small molecule antagonists of the estrogen receptor alpha (ER-alpha) signaling pathway using the BG1 cell line in the presence of 0.1 nM 17-beta-estradiol - cell viability counter screen (AID 1259241); note: nearly all actives have a fitted effect of over 40% in size
Summary of the method: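 Live-cell protease activity (CellTiter-Fluor fluorescence, 30 min) was read in the same wells after VM7Luc4E2 cells had been exposed to compounds with 0.1 nM 17beta-estradiol for 22 hr at 37C.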

[3] = molecular target: Estrogen receptor (Homo sapiens) (UniProt P03372); test: qHTS assay to identify small molecule antagonists of the estrogen receptor alpha (ER-alpha) signaling pathway using the BG1 cell line in the presence of 0.1 nM 17-beta-estradiol (AID 1259244); note: nearly all actives have a fitted effect of over 50% in size; note: potency is the fitted concentration of half-maximal effect
Chain of Estrogen receptor (Homo sapiens) (P03372 whole entry, looked up): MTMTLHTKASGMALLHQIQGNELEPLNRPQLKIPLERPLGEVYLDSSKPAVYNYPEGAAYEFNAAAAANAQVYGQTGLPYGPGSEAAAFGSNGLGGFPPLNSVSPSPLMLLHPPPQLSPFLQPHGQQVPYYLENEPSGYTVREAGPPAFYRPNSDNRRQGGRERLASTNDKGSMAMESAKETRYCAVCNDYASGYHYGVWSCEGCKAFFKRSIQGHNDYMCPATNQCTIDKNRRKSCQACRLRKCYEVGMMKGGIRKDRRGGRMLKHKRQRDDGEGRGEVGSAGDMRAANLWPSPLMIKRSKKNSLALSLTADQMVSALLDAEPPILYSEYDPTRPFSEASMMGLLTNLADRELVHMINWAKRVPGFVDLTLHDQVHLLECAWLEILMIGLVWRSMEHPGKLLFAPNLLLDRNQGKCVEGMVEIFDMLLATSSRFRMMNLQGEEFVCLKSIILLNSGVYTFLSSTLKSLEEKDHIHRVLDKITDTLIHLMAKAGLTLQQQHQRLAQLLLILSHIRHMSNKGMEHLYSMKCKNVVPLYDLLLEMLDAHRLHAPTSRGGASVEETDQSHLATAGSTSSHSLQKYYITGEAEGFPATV
Summary of the method: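 Cells: VM7Luc4E2, endogenous ER-alpha, 4x ERE-luc stable. Pre-culture 5 d, phenol red-free, charcoal-stripped FBS. Plated 24 h, compound + E2 0.1 nM final, 22 h 37C/5% CO2. Readout ONE-Glo luminescence.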

[4] = qHTS assay to identify small molecule phospholipidosis (PLD) inducers (AID 1259344; active = well fitted curve in the direction sought with a large enough effect; an effect the other way counts as inactive or inconclusive)
Summary of the method: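 Fluorescent phospholipid staining (LipidTOX Red) measured by automated microscopy in fixed HepG2 cells after 24 h treatment; nuclei counterstained with Hoechst 33342; amiodarone as reference inducer.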

[5] = qHTS assay to identify small molecule HDAC inhibitors (AID 1259364); note: top concentration of the series differs between compounds; nearly all actives have a fitted effect of over 45% in size
Summary of the method: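 Luminescence from a cell-permeant luminogenic class I/II HDAC substrate reports endogenous deacetylase activity in intact HCT-116 cells treated with compounds for 2 h.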

[6] = qHTS assay to identify small molecule HDAC inhibitors - cell viability counter screen (AID 1259365); note: series mostly up to about 92 µM; nearly all actives have a fitted effect of over 50% in size
Summary of the method: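 HCT-116 (wild type), 1,500 cells/well, overnight 37C/5% CO2; compound in DMSO 2hr; CellTiter-Glo 30min RT; luminescence read.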

[7] = qHTS assay to identify small molecule agonists of the sonic hedgehog signaling (Shh) pathway - cell viability counter screen (AID 1259366); note: nearly all actives have a fitted effect of over 50% in size; note: potency is the fitted concentration of half-maximal effect
Summary of the method: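 CellTiter-Fluor fluorescence read-out, 1 hr at 37C, added after 23hr compound exposure. Cells: 3T3 Gli1-Luc, an NIH/3T3 clone with stably integrated Gli1-Luc reporter, plated 4hr before compound.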

[8] = qHTS assay to identify small molecule antagonists of the sonic hedgehog signaling (Shh) pathway - cell viability counter screen (AID 1259367); note: nearly all actives have a fitted effect of over 55% in size; note: potency is the fitted concentration of half-maximal effect
Summary of the method: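 Using CellTiter-Fluor, viability of Gli1-Luc reporter 3T3 cells is read by fluorescence in the wells used for the Shh luciferase assay. Treatment lasts 23 hr with conditioned medium, then reagent 1 hr at 37C.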

[9] = qHTS assay to identify small molecule agonists of the sonic hedgehog signaling (Shh) pathway (AID 1259368; calls by dose curve;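 note: NIH/3T3-derived 3T3Gli1-Luc cells carrying a stable Gli1-driven firefly luciferase reporter; series mostly up to about 92 µM; nearly all actives have a fitted effect of over 15% in size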)
Summary of the method: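 3T3Gli1-Luc (NIH/3T3 clone, stable Gli1-Luc); 4 hr pre-incubation, then cpd in DMSO 24 hr, 37 C/5% CO2; luciferase reagent 30 min RT; luminescence.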

[10] = qHTS assay to identify small molecule antagonists of the sonic hedgehog signaling (Shh) pathway (AID 1259369; calls by dose curve; note: nearly all actives have a fitted effect of over 45% in size; note: potency is the fitted concentration of half-maximal effect)
Summary of the method: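 3T3Gli1-Luc, conditioned-medium-stimulated, 24hr cpd, 37C/5% CO2; Gli1-driven firefly Luc luminescence after 30min RT with luciferase reagent. Cells plated 4hr before cpd.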

[11] = molecular target: Estrogen receptor beta (Homo sapiens) (UniProt Q92731); test: qHTS assay to identify small molecule agonists of the estrogen receptor beta (ER-beta) signaling pathway (AID 1259377; active = well fitted activation curve with a large enough effect in the signal ratio in the repeat runs, not every such curve was filed as active; the % refers to the signal ratio; note: potency is the fitted concentration of half-maximal effect)
Chain of Estrogen receptor beta (Homo sapiens) (Q92731 whole entry, looked up): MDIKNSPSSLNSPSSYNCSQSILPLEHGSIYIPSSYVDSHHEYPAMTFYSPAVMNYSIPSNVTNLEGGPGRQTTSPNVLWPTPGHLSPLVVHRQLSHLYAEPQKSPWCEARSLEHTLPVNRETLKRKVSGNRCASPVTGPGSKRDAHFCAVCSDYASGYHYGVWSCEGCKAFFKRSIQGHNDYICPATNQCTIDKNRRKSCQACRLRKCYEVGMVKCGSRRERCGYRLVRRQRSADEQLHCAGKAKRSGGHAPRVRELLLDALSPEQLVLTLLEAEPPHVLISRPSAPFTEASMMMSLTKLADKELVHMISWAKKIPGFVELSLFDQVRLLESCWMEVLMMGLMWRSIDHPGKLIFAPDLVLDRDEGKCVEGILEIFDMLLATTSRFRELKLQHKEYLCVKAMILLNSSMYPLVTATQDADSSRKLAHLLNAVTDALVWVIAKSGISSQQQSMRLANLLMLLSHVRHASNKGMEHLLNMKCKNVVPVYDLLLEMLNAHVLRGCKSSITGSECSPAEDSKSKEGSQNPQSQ
Summary of the method: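 Beta-lactamase reporter readout: fluorescence of LiveBLAzer B/G FRET substrate after 2 h at room temperature, following 16 h compound treatment of ER-beta-UAS-bla HEK293T cells at 37C in 2% charcoal-stripped FBS medium.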

[12] = molecular target: Estrogen receptor beta (Homo sapiens) (UniProt Q92731); test: qHTS assay to identify small molecule antagonists of the estrogen receptor beta (ER-beta) signaling pathway (AID 1259378; active = well fitted inhibition curve with a large enough effect in the signal ratio in the repeat runs, not every such curve was filed as active; the % refers to the signal ratio)
Summary of the method: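 Antagonist mode: compounds added to beta-lactamase reporter HEK293T ER-beta-UAS cells stimulated with E2 (1nM final), 16 hr at 37C. LiveBLAzer B/G FRET substrate, 2 hours room temperature, fluorescence read-out.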

[13] = qHTS assay to identify small molecule agonists of the androgen receptor (AR) signaling pathway in the presence of an antagonist - cell viability counter screen (AID 1259379); note: nearly all actives have a fitted effect of over 25% in size; note: potency is the fitted concentration of half-maximal effect
Summary of the method: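 Cells: MDA-kb2 (MMTV-luc, AR and GR elements), 3,000/well, 5 hr settle. Added: nilutamide 3.0uM final, then compounds (15 conc.). Incubation: 16 hr, 37C, no CO2. Read-out: CellTiter-Fluor, 1 hr, fluorescence.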

[14] = qHTS assay to identify small molecule agonists of the estrogen receptor beta (ER-beta) signaling pathway - cell viability counter screen (AID 1259380); note: nearly all actives have a fitted effect of over 30% in size; note: potency is the fitted concentration of half-maximal effect
Summary of the method: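 HEK293T ER-beta-UAS-bla; 2% CS-FBS; 6 hr pre-plate, 16 hr cpd at 37C/5% CO2; LiveBLAzer read first, then CellTiter-Glo 30 min RT, luminescence.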

[15] = qHTS assay to identify small molecule antagonists of the estrogen receptor beta (ER-beta) signaling pathway - cell viability counter screen (AID 1259382); note: nearly all actives have a fitted effect of over 55% in size; note: potency is the fitted concentration of half-maximal effect
Summary of the method: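 Cells: ER-beta-UAS-bla HEK293T, 2,000/well, 2% CS-FBS, 6 hr settle. Cpd + E2 (1nM final), 16 hr, 37C/5% CO2. Bla FRET substrate 2 hr RT, then CellTiter-Glo 30 min RT, luminescence.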

[16] = molecular target: Estrogen receptor (Homo sapiens) (UniProt P03372); test: qHTS assay to identify small molecule agonists of the estrogen receptor alpha (ER-alpha) signaling pathway in the presence of an antagonist (AID 1259383; calls by dose curve; note: nearly all actives have a fitted effect of over 15% in size; note: potency is the fitted concentration of half-maximal effect; for activation: top concentration of the series differs between compounds)
Summary of the method: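 VM7Luc4E2, endog. ER-alpha + 4×ERE-luc; charcoal-stripped FBS, phenol red-free, 5 d; 24hr plating; +10.0nM ICI-182,780 (final); cpds 15 conc, 22hr, 37C/5% CO2; ONE-Glo luminescence.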

[17] = qHTS assay to identify small molecule agonists or antagonists of the thyroid stimulating hormone receptor (TSHR) signaling pathway - wild type cell line counter screen (AID 1259384; calls by dose curve)
Summary of the method: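 Counter screen in untransfected Hek293: compounds (15-point titration, triplicate) plus phosphodiesterase inhibitor Ro20-1724 added after 18 h plating; 30 min RT. Intracellular cAMP via competitive d2/cryptate immunoassay, 1 h incubation.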

[18] = qHTS assay to identify small molecule antagonists of the androgen receptor (AR) signaling pathway using the MDA cell line in the presence of 0.5 nM R1881 - cell viability counter screen (AID 1259242); note: nearly all actives have a fitted effect of over 45% in size
Summary of the method: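 Counter screen for cytotoxicity run in the same wells as the AR antagonist reporter screen: MDA-kb2 cells were treated 16 hr with test compounds and 0.5 nM R1881, then live-cell protease activity was measured by fluorescence.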

[19] = molecular target: Androgen receptor (Homo sapiens) (UniProt P10275); test: qHTS assay to identify small molecule antagonists of the androgen receptor (AR) signaling pathway using the MDA cell line in the presence of 0.5 nM R1881 (AID 1259243); note: nearly all actives have a fitted effect of over 50% in size
Chain of Androgen receptor (Homo sapiens) (P10275 whole entry, looked up): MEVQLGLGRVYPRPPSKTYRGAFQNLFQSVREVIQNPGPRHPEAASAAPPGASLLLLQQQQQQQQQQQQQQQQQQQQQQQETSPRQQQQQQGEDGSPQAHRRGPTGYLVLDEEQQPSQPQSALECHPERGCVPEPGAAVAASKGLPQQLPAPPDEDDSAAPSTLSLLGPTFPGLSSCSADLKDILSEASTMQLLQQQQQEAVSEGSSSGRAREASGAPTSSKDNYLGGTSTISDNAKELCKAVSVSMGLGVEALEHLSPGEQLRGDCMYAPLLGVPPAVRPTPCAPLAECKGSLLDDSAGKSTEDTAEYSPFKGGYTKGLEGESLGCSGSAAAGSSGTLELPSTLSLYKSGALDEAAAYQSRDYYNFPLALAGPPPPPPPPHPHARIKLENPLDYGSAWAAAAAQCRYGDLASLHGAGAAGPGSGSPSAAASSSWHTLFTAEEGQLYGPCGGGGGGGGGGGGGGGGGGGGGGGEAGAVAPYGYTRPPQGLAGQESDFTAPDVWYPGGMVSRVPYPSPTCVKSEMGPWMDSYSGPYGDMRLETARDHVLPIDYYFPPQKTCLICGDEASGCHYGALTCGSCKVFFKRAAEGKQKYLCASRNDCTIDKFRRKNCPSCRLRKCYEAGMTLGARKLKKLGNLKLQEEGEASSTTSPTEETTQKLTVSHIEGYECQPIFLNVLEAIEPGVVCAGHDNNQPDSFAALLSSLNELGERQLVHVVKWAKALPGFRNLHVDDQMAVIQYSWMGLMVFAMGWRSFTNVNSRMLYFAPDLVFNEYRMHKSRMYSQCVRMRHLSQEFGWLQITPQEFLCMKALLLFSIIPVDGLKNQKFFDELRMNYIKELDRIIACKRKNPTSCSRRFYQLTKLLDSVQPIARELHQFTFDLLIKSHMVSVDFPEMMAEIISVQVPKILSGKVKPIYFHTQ
Summary of the method: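 Luciferase luminescence is the read-out: compounds are tested for suppressing 0.5 nM R1881-driven MMTV reporter activity in MDA-kb2 cells after 16 hr at 37C.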

[20] = molecular target: Androgen receptor (Homo sapiens) (UniProt P10275); test: qHTS assay to identify small molecule agonists of the androgen receptor (AR) signaling pathway in the presence of an antagonist (AID 1259381; calls by dose curve; note: nearly all actives have a fitted effect of over 15% in size)
Summary of the method: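 MDA-kb2 cells, 3,000/well, rested 5hr at 37C/0% CO2 → nilutamide 3.0uM final or buffer → compounds, 15 conc. → 16hr at 37C → ONE-Glo, 30min RT → luminescence.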

SMILES | Potency [1] | outcome [2] | Potency [3] | Potency [4] | Potency [5] | outcome [6] | Potency [7] | Potency [8] | outcome [9] | Potency [10] | Potency [11] | outcome [12] | Potency [13] | Potency [14] | Potency [15] | Potency [16] | outcome [17] | Potency [18] | Potency [19] | Potency [20]
O=C1C2CC=CCC2C(=O)N1SC(Cl)(Cl)Cl (centres undefined) | inactive | inactive | inactive and 26.9 µM (active) | inactive | inactive | inactive | inactive and 13.5 µM (active) | inactive and 13.5 µM (active) | inactive | inactive and 2.69 µM (active) | 8.6 µM (active) | inactive | 30.1 µM (active) | inactive and 30.1 µM (active) | inactive and 30.1 µM (active) | 2.42 µM (active) and inactive | inactive | – | – | –
Oc1ccc2c3c1O[C@H]1[C@@H](O)C=C[C@H]4[C@@H](C2)NCC[C@@]341 | inactive | inactive | – | inactive | inactive | inactive | 28.1 µM (active) | – | inactive | 1.99 µM (active) | inactive | – | inactive | inactive | inactive | – | inactive | – | – | –
CCN(CC)CCOC(=O)C(O)(c1ccccc1)c1ccccc1 | inactive | inactive | inactive | inactive | inactive | inactive | – | inactive | inactive | – | – | – | inactive | inactive | inactive | inactive | inactive | – | – | –
CC(O)CCl (centres undefined) | inactive | – | inactive | – | inactive | inactive | inactive | inactive | inactive | inactive | inactive | inactive | inactive | inactive | inactive | inactive | inactive | inactive | – | –
CN(CCO)CCO | inactive | – | inactive | – | inactive | inactive | inactive | inactive | inactive | – | inactive | inactive | inactive | inactive | inactive | inactive | inactive | – | – | –
CN1C(=O)COc2c(C(=O)NC3CN4CCC3CC4)cc(Cl)cc21 (centres undefined) | – | inactive | inactive | inactive | inactive | inactive | inactive | inactive | inactive | – | – | – | inactive | inactive | inactive | inactive | inactive | inactive | – | –
O=C(Cl)C(Cl)Cl | inactive | – | inactive | – | inactive | inactive | inactive | inactive | inactive | – | inactive | inactive | inactive | inactive | inactive | inactive | – | inactive | – | –
ClCCCCCCCl | inactive | – | – | – | inactive | inactive | inactive | inactive | inactive | inactive | inactive | inactive | inactive | inactive | inactive | – | – | inactive | – | –
O=c1[nH]c2ccccc2n1C1CCNCC1 | inactive | – | – | – | inactive | inactive | inactive | inactive | inactive | inactive | – | – | inactive | inactive | inactive | inactive | inactive | inactive | inactive | inactive
